Data reported in the supplement of paper PMC10849652.
Targets with a hit are over-represented here; the source holds about 8,800 in all. About 0.5% of all pairs of compound and target were hits.

compound: c1cn2cc(-c3ccc4cn[nH]c4c3)nc(Nc3ccc(N4CCOCC4)cc3)c2n1 [entospletinib]; test: log2 fold change, soluble protein after heating vs DMSO (PISA); higher = thermal stabilisation; K562 lysate, 10 uM; active = over 0.2 and 3.5 SD of the protein, either way, in both replicates (recomputed)
Summary of the method: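 Soluble protein was defined as the supernatant remaining after 21,000xg for 90 min, following pooling of heated aliquots and adjustment to 0.5% NP-40 at 4°C. Before that, crude K562 extract at 1 mg/mL protein in PBS pH 7.4 with 1 mM MgCl2 was treated with 10 μM compound for 30 min and heated for 3 min across 48°C-58°C. Quantification used TMTpro 16plex LC-MS/MS with channel sums equalised, and values are log-two fold changes in thermal stability relative to solvent controls from duplicates.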

Sequence of UniProt P31040 (P31040 whole entry, looked up): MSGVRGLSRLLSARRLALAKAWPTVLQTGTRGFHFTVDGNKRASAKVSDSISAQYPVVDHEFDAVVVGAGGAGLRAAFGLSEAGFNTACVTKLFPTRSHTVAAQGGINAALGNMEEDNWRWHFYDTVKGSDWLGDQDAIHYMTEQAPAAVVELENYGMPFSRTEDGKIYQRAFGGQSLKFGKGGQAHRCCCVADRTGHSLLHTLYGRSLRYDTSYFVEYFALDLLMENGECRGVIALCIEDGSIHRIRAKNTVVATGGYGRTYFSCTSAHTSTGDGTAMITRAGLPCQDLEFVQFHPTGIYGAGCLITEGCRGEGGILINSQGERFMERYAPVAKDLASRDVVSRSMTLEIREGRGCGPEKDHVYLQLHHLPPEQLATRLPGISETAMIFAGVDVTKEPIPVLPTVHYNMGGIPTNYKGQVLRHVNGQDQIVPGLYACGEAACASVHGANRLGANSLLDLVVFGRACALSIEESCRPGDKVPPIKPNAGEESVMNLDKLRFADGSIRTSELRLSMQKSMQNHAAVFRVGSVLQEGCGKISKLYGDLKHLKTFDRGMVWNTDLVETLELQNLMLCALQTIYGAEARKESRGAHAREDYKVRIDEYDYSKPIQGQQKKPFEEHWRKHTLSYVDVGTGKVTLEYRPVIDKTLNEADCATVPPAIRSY
Sequence of UniProt Q92878 (Q92878 whole entry, looked up): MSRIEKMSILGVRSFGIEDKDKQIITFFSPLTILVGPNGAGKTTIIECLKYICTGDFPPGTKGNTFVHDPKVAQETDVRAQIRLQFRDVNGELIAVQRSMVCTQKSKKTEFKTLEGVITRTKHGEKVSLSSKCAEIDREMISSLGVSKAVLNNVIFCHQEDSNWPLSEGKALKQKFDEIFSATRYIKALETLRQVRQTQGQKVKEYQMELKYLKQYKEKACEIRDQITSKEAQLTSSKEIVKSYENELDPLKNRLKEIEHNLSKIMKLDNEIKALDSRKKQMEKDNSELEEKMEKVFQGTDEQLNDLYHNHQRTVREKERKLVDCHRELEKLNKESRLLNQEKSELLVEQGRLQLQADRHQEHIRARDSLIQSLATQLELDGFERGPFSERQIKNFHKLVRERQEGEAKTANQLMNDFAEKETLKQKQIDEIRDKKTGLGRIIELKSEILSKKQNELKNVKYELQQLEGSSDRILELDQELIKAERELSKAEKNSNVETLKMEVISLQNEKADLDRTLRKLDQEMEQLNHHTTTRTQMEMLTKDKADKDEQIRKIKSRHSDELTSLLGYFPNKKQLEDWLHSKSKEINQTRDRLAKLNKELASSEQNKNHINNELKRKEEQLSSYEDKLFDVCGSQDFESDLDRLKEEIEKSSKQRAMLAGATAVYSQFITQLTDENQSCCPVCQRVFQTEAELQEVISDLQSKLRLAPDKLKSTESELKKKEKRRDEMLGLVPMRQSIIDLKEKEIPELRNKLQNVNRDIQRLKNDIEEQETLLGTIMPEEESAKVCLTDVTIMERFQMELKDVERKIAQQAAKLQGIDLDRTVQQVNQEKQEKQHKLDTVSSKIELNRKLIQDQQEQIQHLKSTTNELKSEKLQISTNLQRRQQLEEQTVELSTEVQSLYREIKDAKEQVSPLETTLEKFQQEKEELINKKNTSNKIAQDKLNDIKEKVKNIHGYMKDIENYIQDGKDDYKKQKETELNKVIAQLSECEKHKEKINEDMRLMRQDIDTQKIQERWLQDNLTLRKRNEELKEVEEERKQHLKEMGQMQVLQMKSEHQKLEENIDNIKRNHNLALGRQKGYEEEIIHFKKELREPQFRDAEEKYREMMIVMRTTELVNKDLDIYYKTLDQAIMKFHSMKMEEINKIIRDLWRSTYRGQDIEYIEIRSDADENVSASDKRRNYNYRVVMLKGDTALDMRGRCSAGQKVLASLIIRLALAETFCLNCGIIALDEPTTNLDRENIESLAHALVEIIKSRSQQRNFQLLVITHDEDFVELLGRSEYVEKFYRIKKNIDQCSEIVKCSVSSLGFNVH
Sequence of UniProt Q15418 (Q15418 whole entry, looked up): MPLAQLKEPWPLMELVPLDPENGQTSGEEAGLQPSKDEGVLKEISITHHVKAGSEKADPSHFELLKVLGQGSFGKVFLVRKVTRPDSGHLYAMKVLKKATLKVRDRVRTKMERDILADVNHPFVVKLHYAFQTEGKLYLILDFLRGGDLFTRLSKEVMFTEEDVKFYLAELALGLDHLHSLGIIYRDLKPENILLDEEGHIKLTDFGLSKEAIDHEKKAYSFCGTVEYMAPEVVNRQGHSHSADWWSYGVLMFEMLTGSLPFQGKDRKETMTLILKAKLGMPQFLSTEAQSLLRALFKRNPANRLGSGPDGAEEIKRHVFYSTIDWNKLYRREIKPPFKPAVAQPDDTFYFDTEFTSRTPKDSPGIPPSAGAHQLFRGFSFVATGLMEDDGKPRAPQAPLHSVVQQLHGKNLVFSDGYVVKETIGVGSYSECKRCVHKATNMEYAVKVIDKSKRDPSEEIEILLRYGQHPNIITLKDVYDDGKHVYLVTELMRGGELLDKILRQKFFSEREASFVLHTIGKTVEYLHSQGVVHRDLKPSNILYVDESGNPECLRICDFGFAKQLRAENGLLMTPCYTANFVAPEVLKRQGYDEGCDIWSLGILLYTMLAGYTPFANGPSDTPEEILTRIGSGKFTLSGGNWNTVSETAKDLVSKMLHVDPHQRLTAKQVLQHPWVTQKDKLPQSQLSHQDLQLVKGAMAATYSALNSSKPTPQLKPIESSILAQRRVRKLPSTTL
Sequence of UniProt O60518 (O60518 whole entry, looked up): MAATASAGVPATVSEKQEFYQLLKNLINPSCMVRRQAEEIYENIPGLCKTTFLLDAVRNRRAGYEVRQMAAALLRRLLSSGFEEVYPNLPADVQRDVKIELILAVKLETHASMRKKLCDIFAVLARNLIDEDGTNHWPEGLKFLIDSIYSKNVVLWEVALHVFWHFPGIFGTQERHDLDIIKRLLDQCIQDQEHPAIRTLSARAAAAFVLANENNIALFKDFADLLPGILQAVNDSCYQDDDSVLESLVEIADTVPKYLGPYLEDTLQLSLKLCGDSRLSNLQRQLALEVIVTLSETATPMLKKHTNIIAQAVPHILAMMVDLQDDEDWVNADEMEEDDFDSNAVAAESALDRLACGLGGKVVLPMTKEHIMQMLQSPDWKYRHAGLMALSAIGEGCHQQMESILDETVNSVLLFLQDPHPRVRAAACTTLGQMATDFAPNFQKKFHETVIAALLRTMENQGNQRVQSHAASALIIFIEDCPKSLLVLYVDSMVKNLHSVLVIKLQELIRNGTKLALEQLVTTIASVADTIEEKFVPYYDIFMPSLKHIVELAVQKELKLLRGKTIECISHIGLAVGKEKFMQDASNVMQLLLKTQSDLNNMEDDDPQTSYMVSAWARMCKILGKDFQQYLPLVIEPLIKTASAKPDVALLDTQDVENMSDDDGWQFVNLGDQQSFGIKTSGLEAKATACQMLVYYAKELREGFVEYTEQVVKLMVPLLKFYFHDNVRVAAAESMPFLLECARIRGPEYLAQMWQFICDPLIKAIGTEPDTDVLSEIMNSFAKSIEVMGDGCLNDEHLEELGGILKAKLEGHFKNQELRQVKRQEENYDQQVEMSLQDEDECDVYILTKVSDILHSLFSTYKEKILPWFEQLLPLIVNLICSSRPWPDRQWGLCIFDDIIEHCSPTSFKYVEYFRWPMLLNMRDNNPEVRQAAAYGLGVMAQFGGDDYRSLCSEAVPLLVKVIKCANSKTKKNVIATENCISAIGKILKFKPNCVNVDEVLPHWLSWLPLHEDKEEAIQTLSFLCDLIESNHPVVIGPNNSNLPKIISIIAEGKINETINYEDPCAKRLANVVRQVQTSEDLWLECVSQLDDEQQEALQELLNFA
Sequence of UniProt Q9BRS2 (Q9BRS2 whole entry, looked up): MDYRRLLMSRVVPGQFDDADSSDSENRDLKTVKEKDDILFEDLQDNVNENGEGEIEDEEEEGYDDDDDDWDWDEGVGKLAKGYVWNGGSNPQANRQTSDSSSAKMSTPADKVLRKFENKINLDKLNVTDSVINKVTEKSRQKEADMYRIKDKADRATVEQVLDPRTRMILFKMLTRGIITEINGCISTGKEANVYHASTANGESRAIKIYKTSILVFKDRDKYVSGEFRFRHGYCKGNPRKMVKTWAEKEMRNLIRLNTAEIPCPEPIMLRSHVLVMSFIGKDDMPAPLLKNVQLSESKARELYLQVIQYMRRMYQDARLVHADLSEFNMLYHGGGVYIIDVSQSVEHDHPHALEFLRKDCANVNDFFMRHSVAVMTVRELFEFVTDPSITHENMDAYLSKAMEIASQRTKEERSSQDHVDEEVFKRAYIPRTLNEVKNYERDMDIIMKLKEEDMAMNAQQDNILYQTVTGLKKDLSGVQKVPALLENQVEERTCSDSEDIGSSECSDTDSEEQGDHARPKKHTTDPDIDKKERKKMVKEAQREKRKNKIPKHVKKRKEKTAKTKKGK
Sequence of UniProt Q6NUM9 (Q6NUM9 whole entry, looked up): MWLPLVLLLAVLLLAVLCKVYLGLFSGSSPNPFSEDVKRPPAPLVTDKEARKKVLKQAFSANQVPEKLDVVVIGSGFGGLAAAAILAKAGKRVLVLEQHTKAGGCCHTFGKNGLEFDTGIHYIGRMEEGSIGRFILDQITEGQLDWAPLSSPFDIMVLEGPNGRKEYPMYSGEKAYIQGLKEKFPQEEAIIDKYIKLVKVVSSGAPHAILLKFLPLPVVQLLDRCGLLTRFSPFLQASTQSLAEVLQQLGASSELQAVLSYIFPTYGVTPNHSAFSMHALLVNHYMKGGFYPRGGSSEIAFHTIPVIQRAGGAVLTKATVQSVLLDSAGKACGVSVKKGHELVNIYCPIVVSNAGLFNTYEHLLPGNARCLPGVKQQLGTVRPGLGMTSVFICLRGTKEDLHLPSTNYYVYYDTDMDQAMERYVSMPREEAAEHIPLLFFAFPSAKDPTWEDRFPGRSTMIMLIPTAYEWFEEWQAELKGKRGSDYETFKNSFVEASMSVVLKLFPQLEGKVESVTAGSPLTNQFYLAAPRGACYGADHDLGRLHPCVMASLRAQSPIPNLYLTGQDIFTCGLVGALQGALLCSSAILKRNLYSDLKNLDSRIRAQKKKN
Sequence of UniProt P60059 (P60059 whole entry, looked up): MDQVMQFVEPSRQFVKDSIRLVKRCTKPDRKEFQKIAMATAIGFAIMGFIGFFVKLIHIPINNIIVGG

log2 fold change, inactive:
RFC3 (UniProt P40938) 0.018
RNF2 (UniProt Q99496) -0.033
RAB6D (UniProt Q53S08) -0.01
RDH11 (UniProt Q8TC12) 0.014
RPS6KA1 (UniProt Q15418) -0.038
RPS29 (UniProt P62273) -0.085
RAD50 isoform 2 (UniProt Q92878) -0.003
RAB27A (UniProt P51159) 0.023
RDH14 (UniProt Q9HBH5) 0.026
RANBP6 (UniProt O60518) 0.011
SEC61G (UniProt P60059) -0.034
RNF213, A0A0A0MTC1 0.052
RNF123 (UniProt Q5XPI4) 0
RCOR3 isoform 3 (UniProt Q9P2K3) 0.034
RETSAT (UniProt Q6NUM9) 0.036
RDH10 (UniProt Q8IZV5) 0.162
RNF168 (UniProt Q8IYW5) 0.042
SEH1L isoform 1 (UniProt Q96EE3) -0.011
RINT1 (UniProt Q6NUQ1) -0.089
RIC1 (UniProt Q4ADV7) 0.045
SDHA (UniProt P31040) -0.006
RPTOR (UniProt Q8N122) -0.01
RMI2 (UniProt Q96E14) -0.01
RIOK1 (UniProt Q9BRS2) 0.029
RNPS1 (UniProt Q15287) 0.009
RSU1 (UniProt Q15404) 0.003
RPL36AL (UniProt Q969Q0) -0.001
RPS9 (UniProt P46781) 0.004
RBSN (UniProt Q9H1K0) -0.088
